Values joined by “and” are separate entries in the source; they are usually repeats but may differ in a detail not shown here. Identical values can stand only once. Hit rate of the full screen: of about 5,500 compounds, about 2,000 (36%) were called active. Another 18% or so got no clear call; they are omitted. Rule as the data show it: active = normalized growth mostly below about 0.91 (no sharp cut-off); inconclusive = no clear call, values can overlap the other calls; inactive = mostly above about 0.92. The list shows a part of the results.
Test: chemical genetic growth profiling, strain panel (AID 1159580);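 also: tested at 20 µM; growth read once vehicle control cultures reached saturation at 30 °C; 1 = growth at the plate median or of vehicle wells; lower values mean less growth of the strain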
Details: S. cerevisiae deletion strains, growth OD

Measured: normalized growth

O=C(O)c1ccccc1C(=O)Nc1ccc(S(=O)(=O)Nc2nccs2)cc1
inactive: locus YAL013W, strain DEP1, active compounds read low 1.01 | locus YAL021C, strain ccr4, active compounds read low 0.977 | locus YAL026C, strain drs2, active compounds read low 0.986 | locus YAL030W, strain snc1, active compounds read low 0.987 | locus YBL061C, strain skt5, active compounds read low 0.968 | locus YBR009C, strain hhf1, active compounds read low 0.994 | locus YBR021W, strain FUR4, active compounds read low 1.01 | locus YBR023C, strain chs3, active compounds read low 0.966 | locus YBR171W, strain sec66, active compounds read low 0.978 | locus YBR229C, strain ROT2, active compounds read low 1 | locus YBR231C, strain swc5, active compounds read low 0.985 | locus YBR279W, strain paf1, active compounds read low 0.991 | locus YCL011C, strain gbp2, active compounds read low 0.978 | locus YCL016C, strain dcc1, active compounds read low 0.954 | locus YCL029C, strain bik1, active compounds read low 0.994 | locus YCL061C, strain MRC1, active compounds read low 0.971 | locus YCL069W, strain vba3, active compounds read low 0.988 | locus YCR088W, strain abp1, active compounds read low 0.987 | locus YDL005C, strain med2, active compounds read low 0.973 | locus YDL035C, strain GPR1, active compounds read low 1.02 | locus YDL040C, strain nat1, active compounds read low 0.977 | locus YDL074C, strain BRE1, active compounds read low 1.01 | locus YDL101C, strain DUN1, active compounds read low 1.01 | locus YDL134C, strain PPH21, active compounds read low 1 | locus YDL185W, strain tfp1, active compounds read low 0.995 | locus YDL192W, strain arf1, active compounds read low 0.998 | locus YDR001C, strain nth1, active compounds read low 0.987 | locus YDR069C, strain doa4, active compounds read low 0.975 | locus YDR101C, strain arx1, active compounds read low 0.984 | locus YDR137W, strain rgp1, active compounds read low 0.963 | locus YDR159W, strain sac3, active compounds read low 0.992 | locus YDR162C, strain NBP2, active compounds read low 1 | locus YDR195W, strain ref2 0.996 | locus YDR297W, strain sur2, active compounds read low 0.988 | locus YDR318W, strain mcm21, active compounds read low 0.999 | locus YDR334W, strain swr1, active compounds read low 0.966 | locus YDR335W, strain msn5, active compounds read low 0.984 | locus YDR388W, active compounds read low 0.993 | locus YDR392W, strain spt3, active compounds read low 0.93 | locus YDR502C, strain sam2, active compounds read low 1 | locus YEL003W, strain gim4, active compounds read low 1.01 | locus YEL037C, strain rad23, active compounds read low 0.981 | locus YEL061C, strain CIN8 (second series), active compounds read low 0.99 | locus YEL061C, strain CIN8, active compounds read low 1.01 | locus YER015W, strain faa2, active compounds read low 0.96 | locus YER016W, strain bim1, active compounds read low 0.993 | locus YER110C, active compounds read low 0.998 | locus YER111C, strain swi4, active compounds read low 0.973 | locus YER155C, strain BEM2 (second series), active compounds read low 0.981 | locus YER155C, strain BEM2, active compounds read low 0.995 | locus YER167W, strain BCK2, active compounds read low 0.996 | locus YFR010W, strain ubp6, active compounds read low 0.999 | locus YGL078C, strain dbp3, active compounds read low 0.994 | locus YGL086W, strain mad1, active compounds read low 0.991 | locus YGL167C, strain pmr1, active compounds read low 0.962 | locus YGL173C, strain kem1, active compounds read low 0.959 | locus YGL227W, strain vid30, active compounds read low 0.985 | locus YGL240W, strain doc1, active compounds read low 0.992 | locus YGL248W, strain PDE1, active compounds read low 1 | locus YGL253W, strain hxk2, active compounds read low 0.984 | locus YGR135W, strain pre9, active compounds read low 0.995 | locus YGR229C, strain SMI1, active compounds read low 1.01 | locus YGR252W, strain gcn5, active compounds read low 0.995 | locus YHR013C, strain ard1, active compounds read low 0.949 | locus YHR027C, strain rpn1, active compounds read low 0.977 | locus YHR030C, strain SLT2, active compounds read low 1 and 1.03 | locus YHR079C, strain IRE1 (second series), active compounds read low 0.995 | locus YHR079C, strain IRE1, active compounds read low 1.05 | locus YHR094C, strain hxt1, active compounds read low 0.994 | locus YHR129C, strain ARP1, active compounds read low 1 | locus YHR142W, strain chs7, active compounds read low 0.959 | locus YHR200W, strain rpn10, active compounds read low 0.995 | locus YIL066C, strain RNR3, active compounds read low 1.01 | locus YIL073C, strain SPO22, active compounds read low 1.01 | locus YIL125W, strain kgd1, active compounds read low 0.991 | locus YIR030C, strain dcg1, active compounds read low 0.993 | locus YJL092W, strain hpr5, active compounds read low 0.983 | locus YJL095W, strain BCK1 (second series), active compounds read low 0.982 | locus YJL095W, strain BCK1, active compounds read low 1.02 and 1.01 | locus YJL115W, strain asf1, active compounds read low 0.973 | locus YJL129C, strain trk1, active compounds read low 0.976 | locus YJL134W, strain LCB3, active compounds read low 1 | locus YJL154C, strain vps35, active compounds read low 0.979 | locus YJL164C, strain tpk1, active compounds read low 0.991 | locus YJL166W, strain qcr8, active compounds read low 0.985 | locus YJL168C, strain set2, active compounds read low 0.993 | locus YJL187C, strain SWE1 (second series), active compounds read low 1.02 | locus YJL187C, strain SWE1, active compounds read low 0.979 | locus YJR043C, strain POL32, active compounds read low 0.995

From PubChem BioAssay AID1159580 (chemical genetic matrix, 2015)
